From PubChem
The list is not random: actives were taken first. Their share in the collection is about 3.9%.
Peg3 prom inh – Peg3 promoter-driven luciferase inhibitors, primary screen, cell-based, HeLa, luciferase luminescence. hit rate 1.7% among 360,000. inhibition, % at 20 µM. HeLa PEG-Prom luciferase reporter, overnight;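 active = inhibition of at least 50% at 20 µM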
HIF-2a inh – HIF-2a reporter inhibitors, primary screen, luminescence, 786-0 RCC cells. 786-0 RCC cells HIF-2a reporter, luciferase luminescence, overnight. inhibition, % at 18.8 µM. hit rate 0.72% among 360,000. AID 624352, 2012;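 active = inhibition of the luminescence signal of 40% or more relative to plate controls, in a single-dose primary screen at 18.75 µM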
TROY NFkB inh – inhibitors of TROY-driven NF-kB signaling, primary screen, Q293 LMP1-TROYcd cells, NF-kB luciferase, uHTS; Q293 LMP1-TROYcd NF-kB luciferase reporter, 4 h; inhibition, % at 10 µM; hit rate 0.98% among 360,000; AID 1347056, 2019;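 active = compounds whose plate-normalised and pattern-corrected inhibition of the luciferase reporter signal at the single screening dose is 50% or more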
CF NFkB inh – inhibitors of PAF-induced NF-kB signaling, primary screen, cell-based, GFP fluorescence, uHTS; KKLEB NF-kB-GFP reporter, GFP fluorescence overnight; inhibition, % at 5 µM; hit rate 0.86% among 360,000; AID 588850, 2011;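 active = at least 50% inhibition at 5 µM, scaled per plate between neutral and stimulator controls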;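 note: PAF is a Pseudomonas aeruginosa culture filtrate used as stimulus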
KKLEB tox – cytotoxicity in KKLEB CF airway cells, primary screen, cytotoxicity control for CF NF-kB inhibitor project, cell-based, uHTS, fluorescence assay plates | KKLEB CF airway cells viability, ATPlite luminescence, overnight; hits give low values; cells stimulated with P. aeruginosa culture filtrate | activity change (cytotoxicity), % at 5 µM | hit rate 0.36% among 360,000 | AID 602141, 2011;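 active = corrected activity change at or below -50% at 5 µM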
TWEAK Fn14 block – inhibitors of TWEAK-Fn14 signaling, primary screen, luciferase reporter cells, uHTS; TWEAK-stimulated Fn14 reporter cells, luciferase luminescence, 8 h; inhibition, % at 10 µM; hit rate 2% among 360,000; in the data active = inhibition above about 50%
Large screens that a line does not name were inactive.

O=C(Cn1cc2c(n1)CCCCC2)NCc1ccccn1	none
Oc1c(CN2CCCCC2)cc(COCc2ccccc2)c2cccnc12	Peg3 prom inh 76.0
Cc1cc(C)n(/N=C/c2ccccc2O)c(=O)c1	none
Cc1ccc(S(=O)(=O)CC(=O)NC(C)(C)C)cc1	none
O=C(Nc1ccc(C(=O)O)cc1)/C(=C\c1ccc([N+](=O)[O-])cc1)NC(=O)c1ccco1	none
CNC(=O)CN(CCc1ccccc1)S(=O)(=O)c1ccc(OC)cc1	none
Cc1nn2c(N)c(C#N)cnc2c1-c1ccc(Cl)cc1	none
O=C1[C@@H]2Cc3ccccc3CN2C(=O)N1c1cccc(F)c1	TROY NFkB inh 62
CCCCCCOC(=O)Cc1c(C)nc(N)[nH]c1=O	TWEAK Fn14 block 56.3
Cc1nn(-c2ccccc2)c2nc(N)c(C#N)c(-c3ccc(F)cc3)c12	Peg3 prom inh 90.8
Cc1ccc(-c2nc3ccccc3[nH]2)cc1NC(=S)NC(=O)c1ccccc1Br	TWEAK Fn14 block 67
Brc1ccc(-c2ccccc2)cc1	none
Nc1cccc2c1C(=O)N(CCOc1ccccc1F)C2=O	TWEAK Fn14 block 59
Cc1[nH]nc(NNC(=O)c2ccccc2)c1[N+](=O)[O-]	none
Cc1ccc(-c2csc(NC(=O)c3ccc(-c4ccccc4)cc3)n2)o1	TWEAK Fn14 block 67
O=C1C2C3C=CC(C3)C2C(=O)N1c1cccc(-c2nc3ccccc3o2)c1 (centres undefined)	none
Cn1cnc([N+](=O)[O-])c1S(=O)(=O)Oc1ccccc1	Peg3 prom inh 102.8
CCn1c(C)nc2cc(C(=O)OC(C(F)(F)C(F)F)C(F)(F)C(F)F)ccc21	TROY NFkB inh 57
CC(=O)N1c2ccc(F)c(F)c2C[C@H]1C	none
Clc1ccc(OCc2nn3c(-c4ccco4)nnc3s2)c(Cl)c1	TROY NFkB inh 69.0
O=C(CCC(=O)c1ccc(F)cc1)Nc1cccnc1	none
CN=c1scc(-c2ccc(F)cc2)n1/N=C/c1ccc(O)c(O)c1	TROY NFkB inh 76, TWEAK Fn14 block 88
CCOc1ccc(C2C(C#N)=C(N)N(N(C)C)C3=C2C(=O)CC(C)(C)C3)cc1 (centres undefined)	none
CCOc1cc(/C=C2\C(=O)ON=C2c2ccccc2)cc(Br)c1O	HIF-2a inh 79
COC(=O)c1ccccc1-c1ccc(C(c2c(C)[nH][nH]c2=O)c2c(C)[nH][nH]c2=O)o1	none
Cc1cccc(NC(=O)/C(=C\c2ccc([N+](=O)[O-])o2)NC(=O)c2ccc(Cl)cc2)c1	Peg3 prom inh 55.8
Cc1cc(C)[n+](-c2ccc(Oc3ccccc3)c(S(=O)(=O)[O-])c2)[nH]1	none
O=C(C#Cc1cccc([N+](=O)[O-])c1)c1ccccc1	Peg3 prom inh 107, TROY NFkB inh 63, CF NFkB inh 97, KKLEB tox -64, TWEAK Fn14 block 66
COc1ccc(NC(=O)COC(=O)CNS(=O)(=O)c2ccc(F)c(F)c2F)cc1OC	none
CCn1nc(C)c(/C=N\NC(=O)c2cccc(OC)c2)c1C	none
CCc1ccc(/C=C2/Sc3ccccc3N(CC(=O)NCCCN3CCOCC3)C2=O)cc1	none
CCN1CCC(=NNC(=O)c2ccco2)CC1	none
O=C(c1ccco1)N1CCN(C(=O)c2ccco2)C1=S	Peg3 prom inh 91.9, TWEAK Fn14 block 50.7
c1ccc(-n2nnnc2Sc2n[nH]c(-c3ccncc3)n2)cc1	none
FC(F)(F)c1cccc(NC(=S)NC(c2ccccc2)c2ccccc2)c1	Peg3 prom inh 50
Nc1c(C(=O)NCC2CCCO2)c2nc3ccccc3nc2n1/N=C/c1ccncc1 (centres undefined)	Peg3 prom inh 59.5
Fc1ccc(-n2[nH]nnc2=S)cc1N1CCCC1	none
CN1CCN(c2ccc(NC(=O)c3ccc(-c4ccc(Cl)cc4)o3)cc2)CC1	Peg3 prom inh 98
Oc1ccc(N=Nc2n[nH]c(-c3ccc(Br)cc3)n2)cc1	Peg3 prom inh 86
CC1(O)CC(c2ccc(Cl)cc2)=NN1C(=O)c1ccc([N+](=O)[O-])cc1 (centres undefined)	none
CC(=O)c1cc2c(cc1NC(=O)Cc1ccsc1)OCO2	none
N#CCC(=O)N/N=C1\CCCCC1C1CCCCC1 (centres undefined)	none
Cc1cc(C)nc(NC(=O)/C=C/c2ccccc2Cl)n1	none
Cc1ccc(S(=O)(=O)N2CCOC2CNC(=O)C(=O)NCc2ccco2)cc1 (centres undefined)	none
COc1ccc(-c2ccc(C#N)c(SCC(=O)Nc3sc4c(c3C#N)CCC4)n2)cc1OC	Peg3 prom inh 75
CC1(C)C2CCC1(CS(=O)(=O)N1CCN(c3ccc(F)cc3)CC1)C(=O)C2 (centres undefined)	none
CN(C)CCNc1nc2sc3c(c2c(=O)n1CCc1ccccc1)CCCCC3	Peg3 prom inh 107.6
COc1ccc(-c2cc(C(F)(F)F)c3c(N)c(C(=O)NCCSC)sc3n2)cc1	none
O=C(CSc1nnc(-c2cccnc2)s1)Nc1ccnc2ccccc12	TWEAK Fn14 block 60.8
Cc1cc(/C=C2/C(=O)NN(c3ccccc3)C2=O)c(C)n1-c1ccc(O)cc1	TROY NFkB inh 83, TWEAK Fn14 block 88
CCCCCc1ccc(-c2ccc(/C=C/C(=O)O)cc2)nc1	HIF-2a inh 74, TWEAK Fn14 block 60
Cn1ccc2c(-c3cncc4ccccc34)cc3c(c21)C1CCC3C1 (centres undefined)	none
COc1ccc(CNC(=O)c2sc(=O)n(Cc3ccc(C)cc3)c2C)cc1OC	none
CCOc1ccc(C(=O)Nc2cccc(C(=O)O)c2)cc1Cl	HIF-2a inh 63
Cc1ccccc1-c1cccc([C@@H]2C[C@H]3[C@H](CON3C)CN2Cc2ccccc2)c1	none
CC(=O)c1cccc(OCCN2C(=O)NC(C)(C)C2=O)c1	TROY NFkB inh 58
CCOc1ccc(C(=O)Nc2cc(NC(=O)c3ccc(OCC)c(Cl)c3)cc(C(=O)O)c2)cc1Cl	none
COc1cc(/C=C(\C#N)c2nc3ccc(C)cc3[nH]2)c([N+](=O)[O-])cc1OC	none
Cc1cc(C)c2c(c1)/C(=C/C(=O)c1ccc(Br)s1)C(=O)N2	Peg3 prom inh 52, KKLEB tox -61
O=C1NC[C@@H](CCCCN2CCN(CC3CCCCC3)C(=O)C2=O)N(Cc2ccccc2)C1=O	none (no result: Peg3 prom inh, CF NFkB inh, KKLEB tox)
COCCCNC(=O)c1csc([C@@H]2C[C@H](O)[C@@H](CO)O2)n1	none
